Test results taken from PubChem BioAssay AID720722 (Molecular Libraries Program, Specialized Chemistry Center, …, 2013).
Activity calls are given as the source filed them. The limit is not given here; nearly all actives have IC50 up to about 12 µM.

Experiment: mitochondrial permeability transition pore inhibitors, dose response, biochemical, absorbance, isolated mitochondria, dry powder samples (AID 720722)
Settings: isolated mitochondria swelling

| SMILES | IC50 |
| --- | --- |
| CC1CCCN(CCC(=O)c2ccc(Br)cc2)C1 (stereo not given) | 3.14 µM (active) |
| COc1ccc(Cl)cc1C(=O)Nc1ccc(CN2CCCCC2)cc1 | 5.08 µM (active) |
| C=CCNCCOc1ccc(C(C)(C)c2ccccc2)cc1 | 12.4 µM (active) |
| Cc1cc(C)c2nc(N(CCCN(C)C)C(=O)c3ccc(S(=O)(=O)N4CCCCCC4)cc3)sc2c1 | 2.07 µM (active) |
| CN1CCC[C@@H]1CCO[C@](C)(c1ccccc1)c1ccc(Cl)cc1 | 4.43 µM (active) |
| CNCCC=C1c2ccccc2CCc2ccccc21 | 8.45 µM (active) |
| Cc1ccc2nc(N(CCCN(C)C)C(=O)CCc3ccccc3)sc2c1 | 1.58 µM (active) |
| COc1ccc(C)c2sc(N(CCCN(C)C)C(=O)CS(=O)(=O)c3ccc(F)cc3)nc12 | 3.9 µM (active) |
| COCCCNCCCOc1ccc(Cl)cc1C(C)(C)C | 4.04 µM (active) |
| COc1cc(NC(=O)c2cc(-c3cccc(O)c3)on2)cc(OC)c1OC | 0.391 µM (active) |
| COc1cc(CNCCO)cc(Cl)c1OCc1ccccc1Cl | 2.69 µM (active) |
| N#Cc1c(NCCN)nc(-c2ccco2)c2c1CCCC2 | 8.12 µM (active) |
| COC(=O)c1c(NC(=O)C2CCCCC2)sc2c1CC(C)(C)NC2(C)C | 3.64 µM (active) |
| CCN(CC)CCCN=Cc1c(O)n(Cc2ccccc2)c(=O)c2ccccc12 | 3.34 µM (active) |
| COc1ccc(-n2cc(CNC3CCN(C)CC3)c(-c3cccc(F)c3)n2)cc1 | 2.03 µM (active) |
| N=c1sccn1CC(=O)Nc1cccc(Oc2ccccc2)c1 | 2.92 µM (active) |
| Cc1cc(C)c2nc(N(CCCN(C)C)C(=O)C3=COCCO3)sc2c1 | 3.11 µM (active) |
| CCOC(=O)N1CCN(S(=O)(=O)c2ccc(C(=O)N(CCCN(C)C)c3nc4c(C)c(C)ccc4s3)cc2)CC1 | 5.28 µM (active) |
| CCN(CC)c1ccc(NC(=O)c2cc(Cl)ccc2OC)cc1 | 5.7 µM (active) |
| O=C(CC1NCCc2ccccc21)Nc1ccc(Cl)cc1 (stereo not given) | 2.78 µM (active) |
| Cc1ccc2nc(N(CCN(C)C)C(=O)/C=C/c3cccs3)sc2c1 | 3.33 µM (active) |
| CC(C)(C)c1ccccc1OCCCCCNCCO | 3.67 µM (active) |
| C=CCNCCOCCOc1ccc(Cl)cc1C(C)(C)C | 4.04 µM (active) |
| CN(C)CCCN1c2ccccc2Sc2ccc(Cl)cc21 | 2.5 µM (active) |
| C=CCNCCCOc1ccc(C)cc1Br | 11.6 µM (active) |
